Laboratory results taken from PubChem BioAssay.
Results filed as inconclusive are left out. Activity calls are given as the source filed them.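 How the source made its calls, unless noted: active means inhibition above the screen-wide mean plus 3 SD, about 51%; inactive means the rest.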

Experiments:
[1] = yeast TOR pathway RPL19A-GFP modulators, primary screen, cell-based, S. cerevisiae, multiplex flow cytometry (AID 1862; in the data active means percent of DMSO control GFP below about 86%;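 further: lower values mimic rapamycin by blocking the RPL19A rise seen in DMSO cells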); details: S. cerevisiae RPL19A-GFP strain, flow cytometry fluorescence, 3 h; at 10 µM; stronger effect = lower value
[2] = modulators of MEP2-GFP levels in yeast, primary screen, S. cerevisiae, multiplex flow cytometry (AID 1867;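 active means GFP response, as percent of the DMSO control, above the screen-wide mean plus 3 SD, about 139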;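 further: median GFP channel fluorescence of barcode-gated MEP2-GFP cells measured by flow cytometry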); details: S. cerevisiae MEP2-GFP strain, 3 h, at 10 µM, stronger effect = higher value, 100% means same as DMSO wells
[3] = modulators of CIT2-GFP expression in yeast, primary screen, S. cerevisiae, GFP fusion, multiplex flow cytometry (AID 1870;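 active means percent response above a set limit, the screen-wide mean plus 3 SD, cut at about 130% in these data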;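 further: barcoded CIT2-GFP strain pooled with four other GFP strains with rapamycin as positive control; median GFP fluorescence per well over plate mean of DMSO wells so 100% = DMSO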); details: 3 h, at 10 µM, stronger effect = higher value
[4] = modulators of LAP4-GFP expression in yeast, primary screen, S. cerevisiae, multiplex flow cytometry (AID 1873;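 active means GFP signal, as percent of the solvent control, above the screen mean plus 3 SD, about 149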); details: 3 h, at 10 µM, stronger effect = higher value
[5] = modulators of AGP1-GFP expression in yeast TOR pathway, primary screen, cell-based, multiplex flow cytometry, S. cerevisiae (AID 1887;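 active means GFP signal above the screen-wide mean plus 3 SD, that is over about 124.5% of the solvent control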;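 further: AGP1-GFP fusion strain of S. cerevisiae within a five-strain barcoded multiplex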); details: 3 h, at 10 µM, stronger effect = higher value
[6] = inhibitors of CD8+ T cell-vesicle binding, pilot screen, LFA-1/ICAM-1 modulator project, MLPCN validation set, flow cytometry (AID 2523;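 active means response below a set limit, under 55% cells CD8-positive and vesicle-bound, and CD8 cells' 90th-percentile brightness under 279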;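 on vesicle binding response: mean PE anti-B7-1 fluorescence of CD8+ cells relative to row control; 100% = QL9-loaded vesicles with DMSO vehicle in the same plate row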); details: 2C mouse CD8+ T cells, at 7 µM, stronger effect = lower value; double positive events: measured here: CD8+/vesicle+ event percentage
[7] = biological target: Integrin beta-1 (Homo sapiens) + Integrin alpha-4 (Homo sapiens) (UniProt P13612+P05556); test: inhibition of HUTS-21 binding to VLA-4, pilot screen, VLA-4 allosteric modulator project, U937 cells, HUTS-21 mAb, flow cytometry, validation set (AID 2674;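 active means inhibition above 50%, about 3 SD of the validation set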;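 further: antibody binding induced by the VLA-4 ligand LDV present at three times its Kd; 0% = LDV ligand with antibody and no compound and 100% = antibody without LDV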); details: HUTS-21 LIBS mAb binding, at 6.7 µM, stronger effect = higher value, binding induced by LDV ligand
[8] = superoxide lowering in aged yeast cells, pilot screen, validation compound set (AID 2706;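 active means superoxide response below 65% of plate, a cut near 3 SD across the whole screen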;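 further: yeast exposed to compound for one week at 30 degrees C before staining; 100% = mean of all compound wells on the same plate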); details: S. cerevisiae aging, superoxide DHE fluorescence; at 10 µM; stronger effect = lower value
[9] = biological target: Beta-adrenergic receptor kinase 1 (Homo sapiens) (UniProt P25098); test: GRK2 binders displacing RNA aptamer, biochemical, validation, human GRK2, bead flow cytometry (AID 488806;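 active means aptamer binding inhibition above 30%, about 3 SD of noise from non-fluorescent compounds; inactive means inhibition at or below 30%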); details: bead-bound GRK2, FAM-aptamer displacement, at 10 µM, stronger effect = higher value
[10] = biological target: Beta-2 adrenergic receptor (Homo sapiens) (UniProt P07550); test: beta2AR agonists driving receptor internalization, pilot screen, cell-based, FAP fluorogen, flow cytometry, validation set (AID 504459;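 active means percent response above 42, roughly 3 SD of non-fluorescent test compounds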;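 further: agonist-driven loss of surface beta2AR via internalization measured by FAP dye flow cytometry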); details: Am2.2-beta2AR cells, FAP surface receptor flow cytometry; at 10 µM; stronger effect = higher value
[11] = biological target: AP-2 complex subunit beta (Homo sapiens) (UniProt P63010); test: inhibitors of arrestin peptide binding to AP2, pilot screen, biochemical, validation set, GST-AP2 beads, flow cytometry (AID 504541;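 active means inhibition above 54%, about 3 SD of non-fluorescent compounds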;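 further: AP2 carries R879A mutation and is captured from E. coli lysate; bead-bound FITC arrestin peptide fluorescence measuring arrestin peptide binding to AP2; 0% = DMSO wells and 100% = excess unlabeled arrestin peptide control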); details: FITC arrestin peptide, at 10 µM, stronger effect = higher value, AP2 beta2 appendage fragment, R879A mutant
[12] = yeast V-ATPase proton transport modulators, S. cerevisiae, pHLuorin, HTS validation (AID 504600; in the data active means response above about 15%;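 further: plate controls were DMSO for no effect and reference compound for full effect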); details: S. cerevisiae pHLuorin cytosolic pH, at 10 µM, stronger effect = higher value
[13] = tested on: anti-desmoglein-3 scFv antibody binding to human DSG3; test: inhibitors of anti-DSG3 scFv binding to DSG3, pilot screen, biochemical, validation compound set, bead-based, flow cytometry (AID 588368;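 active means binding below the plate cutoff, the plate median minus 3 SD, with a reading above zero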;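 further: signal is the median channel fluorescence of bead-bound GFP antibody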); details: Protein G beads, DSG3-Fc, scFv-GFP binding, at 10 µM, stronger effect = lower value
[14] = inhibitors of fungal efflux pumps CDR1, CDR2, MDR1, pilot screen, validation compound set, multiplex, phenotypic (AID 588506;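 active means efflux inhibition above 0.42, the validation set average plus 4 SD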;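 further: Nile Red retained in cells so higher fluorescence means more efflux inhibition; 0 = negative control wells and 1 = enniatin B 25 µM full block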); details: S. cerevisiae pump-expressing triplex, Nile Red efflux flow cytometry; at 10 µM; stronger effect = higher value; the pumps come from Candida albicans
[15] = biological target: ATP-binding cassette sub-family B member 6 (Homo sapiens) (UniProt Q9NP58); test: ABCB6 transporter inhibitors, pilot screen, K562-ABCB6 cells, flow cytometry, validation set (AID 588550); details: K562-ABCB6 porphyrin accumulation, 1 h, at 10 µM, stronger effect = higher value;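 further: 0% = DMSO wells and 100% = benzethonium chloride 70 µM positive control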
[16] = promoters of myeloid differentiation in arrested cells, primary screen, cell-based, GFP/MAC1 double positive, flow cytometry, validation set (AID 588685;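 active means differentiation response of at least 50%, scaled between solvent and reference control, from cells with both markers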;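 further: compound exposure lasts four days before antibody staining and flow analysis; 0% = DMSO wells and 100% = 5 µM fulvestrant positive control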); details: ER-HoxA9 marrow cells, stronger effect = higher value, normalized: vehicle 0, fulvestrant 100

Beta-2 adrenergic receptor (Homo sapiens), sequence (P07550 whole entry, looked up): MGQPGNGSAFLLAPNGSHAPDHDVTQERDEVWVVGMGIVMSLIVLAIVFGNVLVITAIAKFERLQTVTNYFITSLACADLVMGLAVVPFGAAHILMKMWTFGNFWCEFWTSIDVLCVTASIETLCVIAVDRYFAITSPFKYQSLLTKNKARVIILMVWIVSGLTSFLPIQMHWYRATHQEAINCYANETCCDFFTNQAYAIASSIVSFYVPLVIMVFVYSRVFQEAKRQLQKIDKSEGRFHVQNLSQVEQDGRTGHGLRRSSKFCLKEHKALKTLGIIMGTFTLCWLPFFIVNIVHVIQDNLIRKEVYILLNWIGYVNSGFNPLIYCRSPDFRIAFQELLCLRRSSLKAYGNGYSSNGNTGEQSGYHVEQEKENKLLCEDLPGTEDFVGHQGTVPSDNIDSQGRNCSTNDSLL
ATP-binding cassette sub-family B member 6 (Homo sapiens), sequence (Q9NP58 whole entry, looked up): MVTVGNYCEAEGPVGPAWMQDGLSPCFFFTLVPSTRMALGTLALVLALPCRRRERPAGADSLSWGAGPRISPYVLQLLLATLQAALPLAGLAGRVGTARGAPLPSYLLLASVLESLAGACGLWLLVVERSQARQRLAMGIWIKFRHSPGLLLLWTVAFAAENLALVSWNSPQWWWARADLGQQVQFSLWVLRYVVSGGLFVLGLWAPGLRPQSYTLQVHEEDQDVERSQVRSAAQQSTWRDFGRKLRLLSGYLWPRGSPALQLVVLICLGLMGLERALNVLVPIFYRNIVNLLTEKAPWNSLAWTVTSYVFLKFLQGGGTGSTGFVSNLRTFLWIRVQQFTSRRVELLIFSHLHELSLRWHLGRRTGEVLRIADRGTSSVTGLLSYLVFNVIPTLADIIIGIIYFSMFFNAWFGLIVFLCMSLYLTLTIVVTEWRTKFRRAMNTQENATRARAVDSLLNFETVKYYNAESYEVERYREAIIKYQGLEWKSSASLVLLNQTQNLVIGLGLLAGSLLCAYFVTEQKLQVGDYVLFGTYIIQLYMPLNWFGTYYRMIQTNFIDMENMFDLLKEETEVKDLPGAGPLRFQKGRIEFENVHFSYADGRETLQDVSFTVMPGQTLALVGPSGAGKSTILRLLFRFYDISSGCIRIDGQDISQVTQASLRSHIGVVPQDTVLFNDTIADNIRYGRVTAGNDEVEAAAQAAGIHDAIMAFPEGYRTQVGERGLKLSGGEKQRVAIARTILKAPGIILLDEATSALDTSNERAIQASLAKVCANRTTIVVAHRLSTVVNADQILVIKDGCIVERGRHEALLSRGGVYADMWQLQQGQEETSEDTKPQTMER
Beta-adrenergic receptor kinase 1 (Homo sapiens), sequence (P25098 whole entry, looked up): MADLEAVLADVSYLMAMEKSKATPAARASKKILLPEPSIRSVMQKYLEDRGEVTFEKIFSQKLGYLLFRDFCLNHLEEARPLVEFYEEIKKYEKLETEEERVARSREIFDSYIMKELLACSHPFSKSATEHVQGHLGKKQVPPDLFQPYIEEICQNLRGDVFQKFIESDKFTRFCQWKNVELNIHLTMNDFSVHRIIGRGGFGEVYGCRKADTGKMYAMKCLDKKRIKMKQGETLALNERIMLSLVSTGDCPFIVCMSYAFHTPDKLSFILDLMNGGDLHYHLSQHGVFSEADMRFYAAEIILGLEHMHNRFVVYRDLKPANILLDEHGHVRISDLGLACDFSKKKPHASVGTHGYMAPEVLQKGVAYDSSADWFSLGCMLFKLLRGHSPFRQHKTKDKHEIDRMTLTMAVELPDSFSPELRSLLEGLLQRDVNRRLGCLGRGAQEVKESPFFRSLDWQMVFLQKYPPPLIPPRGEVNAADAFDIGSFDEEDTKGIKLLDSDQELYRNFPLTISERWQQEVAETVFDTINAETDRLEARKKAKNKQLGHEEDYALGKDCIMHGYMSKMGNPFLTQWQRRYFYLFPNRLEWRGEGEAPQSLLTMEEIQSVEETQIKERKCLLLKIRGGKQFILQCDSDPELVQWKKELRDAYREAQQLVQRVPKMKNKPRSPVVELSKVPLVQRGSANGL
Integrin beta-1 (Homo sapiens) + Integrin alpha-4 (Homo sapiens), sequence (P05556 whole entry, looked up): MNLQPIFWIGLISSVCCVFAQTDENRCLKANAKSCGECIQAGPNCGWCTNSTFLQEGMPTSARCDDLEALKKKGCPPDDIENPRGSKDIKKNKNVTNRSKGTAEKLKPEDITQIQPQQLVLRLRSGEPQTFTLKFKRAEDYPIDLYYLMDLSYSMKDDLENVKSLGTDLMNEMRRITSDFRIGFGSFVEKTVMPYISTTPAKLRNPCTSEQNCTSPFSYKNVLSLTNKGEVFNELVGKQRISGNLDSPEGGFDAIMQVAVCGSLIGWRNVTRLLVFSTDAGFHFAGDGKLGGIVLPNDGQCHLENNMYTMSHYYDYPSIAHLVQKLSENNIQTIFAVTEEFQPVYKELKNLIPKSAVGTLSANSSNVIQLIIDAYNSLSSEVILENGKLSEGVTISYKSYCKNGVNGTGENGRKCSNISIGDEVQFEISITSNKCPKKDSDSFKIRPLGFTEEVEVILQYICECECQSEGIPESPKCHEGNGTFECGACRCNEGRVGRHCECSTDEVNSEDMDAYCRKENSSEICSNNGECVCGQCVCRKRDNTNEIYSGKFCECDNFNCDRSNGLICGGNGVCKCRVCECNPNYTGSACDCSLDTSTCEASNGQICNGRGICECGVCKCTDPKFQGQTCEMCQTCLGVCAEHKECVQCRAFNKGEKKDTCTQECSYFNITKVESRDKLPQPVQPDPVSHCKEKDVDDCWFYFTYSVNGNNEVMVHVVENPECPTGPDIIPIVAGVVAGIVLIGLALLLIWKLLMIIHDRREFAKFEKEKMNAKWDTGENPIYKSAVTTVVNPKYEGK
Integrin beta-1 (Homo sapiens) + Integrin alpha-4 (Homo sapiens), sequence (P13612 whole entry, looked up): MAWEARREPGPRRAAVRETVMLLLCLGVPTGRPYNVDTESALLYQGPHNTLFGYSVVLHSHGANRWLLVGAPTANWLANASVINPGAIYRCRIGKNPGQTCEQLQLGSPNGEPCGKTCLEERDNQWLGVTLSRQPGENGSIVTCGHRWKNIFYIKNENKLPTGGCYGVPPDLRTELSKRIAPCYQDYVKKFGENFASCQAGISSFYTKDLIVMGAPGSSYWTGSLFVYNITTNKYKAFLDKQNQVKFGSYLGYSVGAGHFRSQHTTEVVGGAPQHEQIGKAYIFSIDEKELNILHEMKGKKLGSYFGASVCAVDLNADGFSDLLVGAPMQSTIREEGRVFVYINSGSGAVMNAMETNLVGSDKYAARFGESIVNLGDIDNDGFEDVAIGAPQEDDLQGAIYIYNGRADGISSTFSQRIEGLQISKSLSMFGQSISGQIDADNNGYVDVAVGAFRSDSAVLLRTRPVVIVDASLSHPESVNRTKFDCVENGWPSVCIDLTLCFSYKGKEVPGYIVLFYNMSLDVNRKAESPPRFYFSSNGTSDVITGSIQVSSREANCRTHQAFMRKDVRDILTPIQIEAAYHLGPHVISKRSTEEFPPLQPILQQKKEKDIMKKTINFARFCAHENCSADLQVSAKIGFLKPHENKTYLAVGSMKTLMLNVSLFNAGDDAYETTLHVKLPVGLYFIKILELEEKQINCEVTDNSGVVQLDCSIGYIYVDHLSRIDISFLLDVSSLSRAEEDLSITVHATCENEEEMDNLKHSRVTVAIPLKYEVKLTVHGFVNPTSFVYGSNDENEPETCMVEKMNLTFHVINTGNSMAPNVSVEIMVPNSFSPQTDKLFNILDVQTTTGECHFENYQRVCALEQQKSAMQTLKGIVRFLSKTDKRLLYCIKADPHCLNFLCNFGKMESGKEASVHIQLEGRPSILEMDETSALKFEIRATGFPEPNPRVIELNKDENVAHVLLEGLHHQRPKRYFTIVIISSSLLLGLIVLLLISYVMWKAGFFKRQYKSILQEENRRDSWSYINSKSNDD
AP-2 complex subunit beta (Homo sapiens), sequence (P63010 whole entry, looked up, the tested form may be a part, one chain of several): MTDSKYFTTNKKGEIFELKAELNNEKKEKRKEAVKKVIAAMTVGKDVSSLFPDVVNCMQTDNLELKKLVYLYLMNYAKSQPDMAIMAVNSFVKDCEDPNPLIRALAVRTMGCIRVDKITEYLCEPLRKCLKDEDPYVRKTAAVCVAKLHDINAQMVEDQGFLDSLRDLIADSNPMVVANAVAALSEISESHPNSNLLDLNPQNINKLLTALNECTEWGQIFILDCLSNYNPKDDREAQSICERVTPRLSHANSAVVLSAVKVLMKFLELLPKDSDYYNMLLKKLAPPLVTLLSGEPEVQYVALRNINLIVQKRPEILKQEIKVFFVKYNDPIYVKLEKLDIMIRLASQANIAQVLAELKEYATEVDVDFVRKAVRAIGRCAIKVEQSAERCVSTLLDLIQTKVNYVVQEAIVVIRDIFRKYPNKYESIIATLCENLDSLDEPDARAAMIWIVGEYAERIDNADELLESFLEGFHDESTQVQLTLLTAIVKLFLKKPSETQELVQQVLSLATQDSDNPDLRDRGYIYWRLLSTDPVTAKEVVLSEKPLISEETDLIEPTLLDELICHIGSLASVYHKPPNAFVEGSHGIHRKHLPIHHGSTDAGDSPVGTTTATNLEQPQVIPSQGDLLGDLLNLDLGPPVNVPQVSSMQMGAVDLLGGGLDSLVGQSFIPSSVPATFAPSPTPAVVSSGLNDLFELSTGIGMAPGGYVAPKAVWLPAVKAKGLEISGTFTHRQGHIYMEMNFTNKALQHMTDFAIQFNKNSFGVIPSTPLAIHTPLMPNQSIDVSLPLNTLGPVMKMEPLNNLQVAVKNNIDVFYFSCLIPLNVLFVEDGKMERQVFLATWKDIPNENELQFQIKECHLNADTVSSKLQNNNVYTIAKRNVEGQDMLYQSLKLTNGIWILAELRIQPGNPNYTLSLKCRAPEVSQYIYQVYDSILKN

| Structure (SMILES) | percent of DMSO control GFP [1] | GFP response vs DMSO [2] | percent response of DMSO control [3] | GFP response vs DMSO [4] | GFP response, % of DMSO [5] | double positive events [6] | vesicle binding response [6] | inhibition [7] | superoxide response (% of plate) [8] | aptamer binding inhibition [9] | response [10] | inhibition [11] | response [12] | binding (% of control) [13] | efflux inhibition (fraction of control) [14] | inhibition [15] | differentiation response [16] |
| --- | --- | --- | --- | --- | --- | --- | --- | --- | --- | --- | --- | --- | --- | --- | --- | --- | --- |
| CC1(C)C(C=C(Cl)Cl)C1C(=O)N1CCN(Cc2ccccc2)CC1 (stereo not drawn) | 103% (inactive) | 99.3% (inactive) | 104% (inactive) | 89.4% (inactive) | 103% (inactive) | 66.3% | 329% (inactive) | -6.68% (inactive) | 102% (inactive) | 3% (inactive) | -1.88% (inactive) | 5.16% (inactive) | -5.4% (inactive) | 93.5% (inactive) | -0.01 (inactive) | 13% (inactive) | -9.53% (inactive) |
| CC(C)CC(NC(=O)CNC(=O)C1O[C@@H]2OC(C)(C)O[C@@H]2[C@H]2OC(C)(C)O[C@@H]12)C(=O)O (stereo partly drawn) | 101% (inactive) | 104% (inactive) | 102% (inactive) | 99.9% (inactive) | 102% (inactive) | 62.4% | 214% (inactive) | -46.1% (inactive) | 97.8% (inactive) | -1% (inactive) | -1.33% (inactive) | 9.78% (inactive) | -1.96% (inactive) | 96.9% (inactive) | -0.04 (inactive) | -3% (inactive) | 12.9% (inactive) |
| COc1ccc(NC(=S)N2CCN(CCN3C(=O)c4cccc5cccc(c45)C3=O)CC2)cc1 | 101% (inactive) | 129% (inactive) | 104% (inactive) | 90.2% (inactive) | 91.9% (inactive) | 59.1% | 31.6% (inactive) | -6.15% (inactive) | 86.5% (inactive) | 0% (inactive) | -4.94% (inactive) | 24.4% (inactive) | -0.62% (inactive) | 105% (inactive) | 0.34 (inactive) | 9% (inactive) | 18% (inactive) |
| Nc1nc(SCc2ccc([N+](=O)[O-])cc2)c2ncn(C3OC(CO)C(O)C3O)c2n1 (stereo not drawn) | 108% (inactive) | 99.7% (inactive) | 106% (inactive) | 100% (inactive) | 107% (inactive) | 63.2% | 169% (inactive) | 8.29% (inactive) | 105% (inactive) | 0% (inactive) | -15.6% (inactive) | 14.6% (inactive) | 0.04% (inactive) | 98.1% (inactive) | -0.07 (inactive) | 2% (inactive) | -7.5% (inactive) |
| CC(C)(C)C(=O)NC(=S)NNC(=O)c1ccncc1 | 98.2% (inactive) | 104% (inactive) | 101% (inactive) | 127% (inactive) | 109% (inactive) | 57.3% | 185% (inactive) | -7.08% (inactive) | 88.6% (inactive) | -5% (inactive) | -25% (inactive) | -3.36% (inactive) | 2.56% (inactive) | 105% (inactive) | -0.04 (inactive) | -5% (inactive) | -7.94% (inactive) |
| c1cnc(N2CCN(Cc3ccc4c(c3)OCO4)CC2)nc1 | 101% (inactive) | 101% (inactive) | 102% (inactive) | 97% (inactive) | 103% (inactive) | 73.9% | 330% (inactive) | 2.93% (inactive) | 103% (inactive) | -1% (inactive) | 2.78% (inactive) | 2.85% (inactive) | 0.81% (inactive) | 105% (inactive) | 0.235 (inactive) | 2% (inactive) | -13.3% (inactive) |
| CN(C)CCOC(c1ccccc1)c1ccccc1 (tested in a mixture with another compound) | 103% (inactive) | 99.3% (inactive) | 98.9% (inactive) | 91.4% (inactive) | 96.4% (inactive) | 58.3% | 138% (inactive) | 13% (inactive) | 91.9% (inactive) | 3% (inactive) | -5.43% (inactive) | -10.1% (inactive) | -1% (inactive) | 93.3% (inactive) | 0.27 (inactive) | 2% (inactive) | 5.13% (inactive) |
| CC(=O)c1cc2c(cc1NC(=O)c1ccco1)OCCO2 | 103% (inactive) | 107% (inactive) | 109% (inactive) | 120% (inactive) | 110% (inactive) | 58.2% | 178% (inactive) | 10.8% (inactive) | 91.9% (inactive) | 1% (inactive) | -30.9% (inactive) | -8.68% (inactive) | -7.07% (inactive) | 99.5% (inactive) | -0.04 (inactive) | 2% (inactive) | -11.9% (inactive) |
| CC(C)(C)NCC(O)COc1ccccc1C(=O)CCc1ccccc1 (stereo not drawn) | 101% (inactive) | 101% (inactive) | 96.4% (inactive) | 108% (inactive) | 122% (inactive) | 60.4% | 196% (inactive) | 44% (inactive) | 129% (inactive) | -1% (inactive) | -37.6% (inactive) | -9.53% (inactive) | -4.49% (inactive) | 104% (inactive) | 0.04 (inactive) | 8% (inactive) | 46.2% (inactive) |
